According to PubChem BioAssay:
Active and inactive are the calls of the source.

Columns and labels:
[1] = binders of probe aFSTL3 on microarray, primary screen, stem cell growth factor project, biochemical, small-molecule microarray, fluorescence 635/667 (AID 1064); conditions: higher = more signal;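 also: measures binding of the biotinylated anti-FSTL3 antibody to printed compounds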
[2] = binders from COS7 lysate, DM2A8 probe, primary screen, torsin A project, cell lysate, small-molecule microarray, fluorescence 635/667 (AID 1065); conditions: higher = more signal, COS7 lysate expressing mutant human TOR1A
[3] = binders of probe aFGF2 on microarray, primary screen, stem cell growth factor project, biochemical, small-molecule microarray, fluorescence 635/667 (AID 1067); conditions: higher = more signal;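 also: measures binding of biotinylated aFGF2 protein to printed compounds on slides; z-score merges feature fluorescence and signal-to-noise across triplicate slides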
[4] = binders of probe aFGF10 on microarray, primary screen, stem cell growth factor project, biochemical, small-molecule microarray, fluorescence 635/667 (AID 1071); conditions: higher = more signal;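 also: score merges 667 nm spot intensity and signal to noise from triplicate slides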
[5] = target: Neurogenic locus notch homolog protein 2 (Homo sapiens) (UniProt Q04721); assay: Notch2 binders on small-molecule microarrays, primary screen, biochemical, small-molecule microarray, 635 nm fluorescence, stem cell growth factors (AID 1073); conditions: Notch2 binding, higher = more signal
[6] = target: Pro-neuregulin-1, membrane-bound isoform (Homo sapiens) (UniProt Q02297); assay: NRG1 binders on small-molecule microarrays, primary screen, psychiatric disease protein project, biochemical, small-molecule microarray, fluorescence 635/667 (AID 1075); conditions: NRG1 binding, 635 nm fluorescence, higher = more signal;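 also: score combines 667 nm spot fluorescence with signal to noise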
[7] = tested on: Neuregulin-1 EGF-like domain; assay: binders of neuregulin-1 EGF-like domain, primary screen, biochemical, small-molecule microarray, 635 nm fluorescence (AID 1081); conditions: small-molecule microarray binding, higher = more signal;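 also: binding of the protein to compounds printed on small-molecule microarray slides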
[8] = FRG1 promoter luciferase signal modulators, primary screen, FRG1 inhibition for FSHD, cell-based, C2C12 myotubes, firefly/Renilla luciferase, luminescence (AID 1084); conditions: higher = more signal, called active from +8 up or from −8 down
[9] = binders of probe aFST on microarray, primary screen, stem cell growth factor project, biochemical, small-molecule microarray, fluorescence 635/667 (AID 1086); conditions: higher = more signal;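 also: score merges 667 nm fluorescence with signal-to-noise of each printed compound spot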
[10] = binders of probe aHhip on microarray, primary screen, stem cell growth factor project, biochemical, small-molecule microarray, fluorescence 635/667 (AID 1087); conditions: higher = more signal;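 also: score merges spot fluorescence at 667nm with spot signal to noise ratio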

Sequence of Neurogenic locus notch homolog protein 2 (Homo sapiens) (Q04721 whole entry, looked up, canonical isoform): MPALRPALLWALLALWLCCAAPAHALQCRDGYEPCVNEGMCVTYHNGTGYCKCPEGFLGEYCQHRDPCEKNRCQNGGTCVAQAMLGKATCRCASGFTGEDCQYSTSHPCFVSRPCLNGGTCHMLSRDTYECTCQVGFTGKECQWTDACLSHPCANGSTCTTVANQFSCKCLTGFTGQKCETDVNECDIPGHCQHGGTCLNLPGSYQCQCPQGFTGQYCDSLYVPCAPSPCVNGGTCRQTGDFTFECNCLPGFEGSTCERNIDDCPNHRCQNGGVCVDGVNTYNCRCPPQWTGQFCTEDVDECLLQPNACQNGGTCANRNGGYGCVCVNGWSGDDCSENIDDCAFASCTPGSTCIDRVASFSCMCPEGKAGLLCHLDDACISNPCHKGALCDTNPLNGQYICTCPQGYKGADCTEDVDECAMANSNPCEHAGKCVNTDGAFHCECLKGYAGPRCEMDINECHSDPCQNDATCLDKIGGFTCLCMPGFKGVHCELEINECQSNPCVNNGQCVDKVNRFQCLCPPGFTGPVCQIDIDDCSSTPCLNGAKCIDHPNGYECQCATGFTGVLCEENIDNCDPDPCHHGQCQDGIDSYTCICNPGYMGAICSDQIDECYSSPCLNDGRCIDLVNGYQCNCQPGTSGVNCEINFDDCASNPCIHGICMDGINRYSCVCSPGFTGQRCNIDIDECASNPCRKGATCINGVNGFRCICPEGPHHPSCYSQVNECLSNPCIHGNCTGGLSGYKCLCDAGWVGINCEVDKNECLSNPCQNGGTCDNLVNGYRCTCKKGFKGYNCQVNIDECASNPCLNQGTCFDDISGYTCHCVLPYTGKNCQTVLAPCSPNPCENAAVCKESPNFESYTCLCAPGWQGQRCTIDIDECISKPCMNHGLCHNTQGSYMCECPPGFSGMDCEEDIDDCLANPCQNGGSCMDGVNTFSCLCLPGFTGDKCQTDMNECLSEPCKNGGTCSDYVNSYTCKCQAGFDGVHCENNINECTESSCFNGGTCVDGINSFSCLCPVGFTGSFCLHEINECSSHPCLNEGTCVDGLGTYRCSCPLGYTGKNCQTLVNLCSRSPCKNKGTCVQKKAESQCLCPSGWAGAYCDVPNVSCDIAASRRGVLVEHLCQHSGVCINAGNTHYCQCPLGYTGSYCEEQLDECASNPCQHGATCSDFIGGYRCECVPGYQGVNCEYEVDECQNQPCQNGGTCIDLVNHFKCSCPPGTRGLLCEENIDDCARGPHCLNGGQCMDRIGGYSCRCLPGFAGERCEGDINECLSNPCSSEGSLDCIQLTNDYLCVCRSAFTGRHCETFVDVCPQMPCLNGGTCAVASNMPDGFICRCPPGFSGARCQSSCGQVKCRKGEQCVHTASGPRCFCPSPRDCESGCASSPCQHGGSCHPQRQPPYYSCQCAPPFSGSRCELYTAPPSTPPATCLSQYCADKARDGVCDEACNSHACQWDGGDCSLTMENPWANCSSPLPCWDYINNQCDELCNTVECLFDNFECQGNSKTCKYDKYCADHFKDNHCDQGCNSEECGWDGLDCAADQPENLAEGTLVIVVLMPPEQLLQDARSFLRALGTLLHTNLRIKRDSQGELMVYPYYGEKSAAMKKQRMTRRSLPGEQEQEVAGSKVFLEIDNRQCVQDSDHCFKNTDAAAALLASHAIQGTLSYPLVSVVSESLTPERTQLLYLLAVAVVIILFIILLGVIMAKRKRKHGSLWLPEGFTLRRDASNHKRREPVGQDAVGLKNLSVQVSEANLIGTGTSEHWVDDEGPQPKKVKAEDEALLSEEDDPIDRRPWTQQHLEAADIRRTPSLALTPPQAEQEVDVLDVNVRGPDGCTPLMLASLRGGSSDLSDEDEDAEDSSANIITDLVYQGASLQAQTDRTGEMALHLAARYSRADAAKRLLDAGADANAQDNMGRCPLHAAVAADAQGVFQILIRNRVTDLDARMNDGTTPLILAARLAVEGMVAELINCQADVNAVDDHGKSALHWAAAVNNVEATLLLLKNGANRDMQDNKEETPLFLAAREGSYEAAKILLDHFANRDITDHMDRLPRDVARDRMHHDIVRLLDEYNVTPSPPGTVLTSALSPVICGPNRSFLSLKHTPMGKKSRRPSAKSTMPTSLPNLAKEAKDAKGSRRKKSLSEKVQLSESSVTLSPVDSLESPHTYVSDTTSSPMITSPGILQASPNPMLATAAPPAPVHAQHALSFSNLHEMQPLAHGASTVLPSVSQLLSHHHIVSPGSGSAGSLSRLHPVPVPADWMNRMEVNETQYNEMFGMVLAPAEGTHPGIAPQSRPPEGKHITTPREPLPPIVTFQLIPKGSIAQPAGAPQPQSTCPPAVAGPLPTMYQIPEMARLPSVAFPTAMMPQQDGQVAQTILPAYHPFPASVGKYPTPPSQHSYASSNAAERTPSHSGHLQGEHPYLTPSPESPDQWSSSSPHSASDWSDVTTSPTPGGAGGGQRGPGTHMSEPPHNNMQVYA
Sequence of Pro-neuregulin-1, membrane-bound isoform (Homo sapiens) (Q02297 whole entry, looked up, the tested form may be a part, canonical isoform): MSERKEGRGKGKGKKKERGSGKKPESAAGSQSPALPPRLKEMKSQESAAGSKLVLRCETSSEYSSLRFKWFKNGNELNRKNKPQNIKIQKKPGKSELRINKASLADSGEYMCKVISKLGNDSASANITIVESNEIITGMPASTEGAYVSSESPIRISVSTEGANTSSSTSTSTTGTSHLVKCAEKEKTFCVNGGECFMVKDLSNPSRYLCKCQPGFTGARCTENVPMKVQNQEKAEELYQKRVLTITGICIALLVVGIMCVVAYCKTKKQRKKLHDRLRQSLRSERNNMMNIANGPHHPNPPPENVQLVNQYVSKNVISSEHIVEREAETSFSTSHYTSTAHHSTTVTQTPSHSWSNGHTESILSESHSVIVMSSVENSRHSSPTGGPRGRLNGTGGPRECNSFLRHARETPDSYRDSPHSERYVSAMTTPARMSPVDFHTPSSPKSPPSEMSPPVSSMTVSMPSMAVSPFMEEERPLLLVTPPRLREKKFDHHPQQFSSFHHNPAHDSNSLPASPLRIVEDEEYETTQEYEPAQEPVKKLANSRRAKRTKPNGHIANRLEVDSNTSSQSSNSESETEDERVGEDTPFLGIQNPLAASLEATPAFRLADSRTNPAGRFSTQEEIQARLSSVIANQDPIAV

SMILES	composite z-score [1]	composite z-score [2]	composite z-score [3]	composite z-score [4]	composite z-score [5]	composite z-score [6]	composite z-score [7]	z-score [8]	composite z-score [9]	composite z-score [10]
C=C[C@@H](C)[C@H](O)c1ccc(OCCO)cc1	0.684	-1.91	-0.182	-0.84	-1.67	-0.0655	1.04	5.39 (inactive)	-1.06	-0.236
C=C(COC)/C(=C/C[C@@H](OC(C)=O)c1ccc(CO)o1)c1cc(C(=O)OC)ccc1OC	-0.22	0.707	-0.111	0.851	-0.378	1.46	1.3	0.435 (inactive)	-0.179	-0.0994
C=C(CCCC)/C(=C/C[C@H](OC(C)=O)c1ccc(OCCO)cc1)c1cc(C(=O)OC)ccc1OC	-0.321	-0.137	0.0057	0.674	-0.0254	1.04	1	8.65 (active)	-0.28	-0.179
COC(=O)[C@@]1(Cc2ccc(OC)cc2)[C@H]2c3cc(C(=O)N4CCCC4)n(Cc4cc(C)n(C)n4)c3C[C@H]2CN1C(=O)c1ccccc1	0.404	0.0011	0.37	1.3	1.76	2.16	1.33	0.301 (inactive)	0.821	2.67
COc1ccc(C(=O)Nc2cccc(CN3C(=O)[C@@]4(O[C@@H](CC(=O)N(CCO)Cc5ccccc5)[C@H]([Si](C)(C)c5ccc(OC)cc5)[C@H]4C)c4ccccc43)c2)cc1	-0.117	0.741	-0.119	0.079	-0.342	0.585	1.09	-2.55 (inactive)	-0.141	0.0274
COc1cc(NN2C(C(O)C3CCCCC3)C=CC3C(=O)N(C)C(=O)C32)cc(OC)c1OC (stereo not given)	0.322	0.054	0.162	0.306	1.59	1.65	1.21	0.391 (inactive)	0.479	0.0877
CO[C@H]1O[C@H](CO)[C@@H](OC(=O)Nc2cccc(F)c2)[C@H](OC(=O)Nc2ccccc2-c2ccccc2)[C@H]1OC(=O)Nc1ccccc1-c1ccccc1	-0.24	0.368	0.0591	0.64	1.53	1.72	1.35	0.322 (inactive)	1.36	-0.247
CC(=O)NCCCC[C@@H]1NC(=O)[C@@H]2C[C@H](C(=O)NCCCCCCN)[C@H](c3cccc(OCCO)c3)N2C1=O	0.501	0.43	-0.0336	0.281	-0.149	1.63	1.08	2.15 (inactive)	-0.0064	-0.0296
CC(=O)N1CC(C(O)C2C=CC3C(=O)NC(=O)C3N2Nc2ccc(Cl)cc2Cl)c2ccccc21 (stereo not given)	0.856	-0.0312	0.203	0.925	1.28	1.7	0.727	0.425 (inactive)	0.496	0.0854
CN1C(=O)C2C(C1=O)C1C=C(CCCO)C2C(c2cccs2)N1Cc1cc2c(cc1Br)OCO2 (stereo not given)	-0.262	0.725	0.131	0.645	1.62	2.19	1.28	-3.26 (inactive)	1.6	-0.109
CO[C@H]1O[C@H](CO)[C@@H](OC(=O)Nc2ccc(C#N)cc2)[C@@H]2OC(=O)[C@H](Cc3cccc(Br)c3)C/C=C/C[C@@H](Cc3cccc(Br)c3)C(=O)O[C@@H]12	-0.381	-0.0617	-0.0181	0.503	0.626	0.514	0.3	-0.362 (inactive)	0.572	0.195
Cc1ccc(C(C)CC(O)C2C=CC3C(=O)N(c4ccccc4)C(=O)C3N2Nc2ccc(C#N)cc2)o1 (stereo not given)	0.0794	-0.28	0.0489	0.954	1.7	1.88	1.08	-0.629 (inactive)	0.998	-0.283
O=C(NCC(O)CO)[C@@]1(CCS(=O)(=O)c2ccccc2)COC(c2ccc(OCCCO)cc2)=N1 (stereo not given in full)	1.05	1.85	0.0729	0.25	1.45	2.12	1.41	-1.16 (inactive)	1.1	-0.214
[N-]=[N+]=NCc1ccccc1C[C@]1(C(=O)N2CCOCC2)COC(c2ccc(OCCCO)cc2)=N1	0.518	0.456	0.083	0.973	0.626	1.02	1.24	-2.87 (inactive)	0.73	-0.0237
O=C(NCCN1CCOCC1)[C@@H]1c2ccccc2C(=O)N(Cc2ccccc2)[C@H]1c1ccc(CO)cc1	0.39	-0.334	-0.175	-0.961	-0.913	1.77	1.1	-0.508 (inactive)	-0.0557	-0.312
O=C1[C@@H]2[C@@H](CC(COc3ccccc3)=C3[C@@H](CCc4ccccc4)OB(O)C[C@@H]32)C(=O)N1Cc1ccccc1	-0.559	0.242	-0.0737	0.265	0.697	0.81	-0.113	0.0109 (inactive)	0.531	-0.289
Cc1ccc(S[C@]2(C(=O)NC(C)C)CC(=O)N(Cc3ccccc3Cl)[C@@H]2c2ccc(CO)cc2)cc1	0.827	-1.59	-0.0474	-0.519	-0.266	1.03	1.37	-3.34 (inactive)	-0.519	-0.169
C=CCNC(=O)[C@@H]1[C@H]2C(=O)O[C@H](c3ccccc3)[C@H](c3ccccc3)N2[C@H](c2ccc(O)cc2)[C@@]12C(=O)N(C(=O)OCCOC)c1ccc(C#CCCO)cc12	-0.0125	0.376	-0.0222	0.82	0.258	1.05	1.35	0.354 (inactive)	0.256	0.0274
CC(C)CNC(=O)[C@@H]1c2ccccc2C(=O)N(C2CCCCC2)[C@H]1c1ccc(CO)cc1	0.386	-0.754	-0.0962	-0.305	-0.354	1.69	1.28	-1.8 (inactive)	0.0088	0.0497
CC(C)C(=C=CC[C@@H](O)c1cccc(OCCO)c1)C[C@@H](O)COCc1ccccc1	-0.0972	-0.254	-0.0835	0.45	-0.554	-0.0802	-0.547	-2.12 (inactive)	0.182	-0.188
C[C@@H]1ON(c2ccc(I)cc2)[C@H](c2ccc(OC(=O)OC(C)(C)C)cc2)[C@H]1C(=O)N1C(=O)OC[C@H]1Cc1ccccc1	-0.478	0.0988	-0.175	0.253	0.756	0.178	0.492	3.7 (inactive)	0.238	-0.0672
C=CCC(OC(C)=O)[C@@H]1[C@@H](N(Cc2ccc(-c3ccccc3)cc2)C(=O)Cc2ccc(F)cc2)c2cc(OCCCO)ccc2N1C(=O)Cc1ccc2ccccc2c1 (stereo not given in full)	-0.0873	-0.286	-0.0271	-0.214	-0.821	-0.0447	-0.84	0.0197 (inactive)	0.252	-0.0047
C=CCN1C(=O)[C@@]2(O[C@@H](CCO)[C@H]([Si](C)(C)c3ccc(OC)cc3)[C@H]2C)c2cc(N3CCOC3=O)ccc21	-0.0204	0.0241	-0.0455	0.448	0.165	1.21	1.09	-1.66 (inactive)	0.162	-0.236
COCCOC(=O)N1C(=O)[C@@]2(c3cc(C#CC4=CCCCC4)ccc31)[C@H](C(=O)N1CCCCCCC1)[C@H]1C(=O)O[C@H](c3ccccc3)[C@H](c3ccccc3)N1[C@@H]2c1ccc(OCCO)cc1	1.77	0.399	0.316	0.5	0.891	0.455	1.1	1.06 (inactive)	1.36	0.739
COc1cc(NN2C(C(O)C3CCCCC3)C=CC3C(=O)N(c4ccccc4)C(=O)C32)cc(OC)c1OC (stereo not given)	1.44	-0.28	-0.116	0.56	1.7	1.67	1.18	0.374 (inactive)	0.964	-0.202
